# Reference: PubChem BioAssay
# The source made the active and inactive calls. Unless noted, how the calls were made is not given here.
# Legend:
# [1] = resazurin metabolic signal in HepG2 cells – cell-based, resazurin fluorescence, 24 h, PK04 Diversity Set, profiling panel (AID 1172); details: HepG2 viability, higher = more signal
# [2] = budding yeast growth changes without added modifier – OD600, strain BY4716, 24 h, basal condition, primary screen (AID 1173); details: S. cerevisiae BY4716 growth, OD600, 24 h; higher = more signal, called active from +8 up or from −8 down
# [3] = viability profiling in MM1S myeloma cells – cell-based, resazurin fluorescence, basal, 24 h, PK04 Diversity Set, profiling panel (AID 1174); details: higher = more signal, called active from +8 up or from −8 down;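 further: MM1S multiple myeloma cell line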
# [4] = molecular target: Dihydroorotate dehydrogenase (quinone), mitochondrial (Plasmodium falciparum (isolate 3D7)) (UniProt Q08210); experiment: inhibition of P. falciparum DHODH – biochemical, C-terminal His tag, absorbance 600 nm, primary screen (AID 1175); details: PfDHODH enzyme, DCIP absorbance 600 nm; higher = more signal, called active from +8 up or from −8 down;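 further: recombinant parasite enzyme with a five histidine tag at its C terminus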
# [5] = inhibition of PAO1 biofilm formation – strain PAO1, LB-PBS medium, absorbance 600 nm, primary screen (AID 1176); details: P. aeruginosa PAO1 growth/biofilm, A600, 12 h; higher = more signal
# [6] = growth modulation of vineyard yeast isolate – strain RM11-1a, OD600, basal, 24 h, primary screen (AID 1177);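 further: cultures grown under basal conditions with no added stressor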; details: S. cerevisiae RM11-1a growth, OD600, 24 h; higher = more signal, called active from +8 up or from −8 down
# [7] = growth of efflux-deficient E. coli DRC39 – strain DRC39, OD650, 24 h, E. coli filamentation inducers, primary screen (AID 1178);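 further: growth measured as culture turbidity by optical density at 650 nm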; details: E. coli DRC39 acrAB, higher = more signal, called active from +8 up or from −8 down
# [8] = growth of efflux-deficient E. coli DRC39 – strain DRC39, OD650, 48 h, E. coli filamentation inducers, primary screen (AID 1179);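 further: screen aims at cell division blockers that make cells filament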; details: E. coli DRC39 delta-acrAB growth, higher = more signal, called active from +8 up or from −8 down
# [9] = viability profiling in RPMI8226 myeloma cells – cell-based, resazurin fluorescence, basal, 24 h, PK04 Diversity Set, profiling panel (AID 1180); details: higher = more signal;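 further: RPMI8826 multiple myeloma cell line at 5000 cells per well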
# [10] = molecular target: E3 ubiquitin-protein ligase XIAP (Homo sapiens) (UniProt P98170); experiment: small molecules binding XIAP protein – biophysical, small-molecule microarray, fluorescence 635 nm, primary screen (AID 1181); details: higher = more signal;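 further: score merges 667 nm emission and signal to noise over triplicate slides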
# [11] = tested on: XIP peptide (Xip251-270) binding; experiment: XIP fragment 251-270 binding compounds – biochemical, small-molecule microarray, fluorescence 635/667 nm, 0.1 µg/mL protein, primary screen (AID 1182); details: fluorescent protein binding, 635 nm, higher = more signal, called active from +8 up or from −8 down
# [12] = tested on: XIP peptide (Xip251-270); experiment: compounds binding XIP fragment 251-270 – biochemical, small-molecule microarray, fluorescence 635/667 nm, 0.5 µg/mL protein, primary screen (AID 1183); details: fluorescence 635 nm, higher = more signal
# [13] = blood-stage malaria parasite viability loss – strain 3D7, DAPI fluorescence, 100 nL, primary screen (AID 1184);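 further: parasites grown inside human red blood cells in medium with human serum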; details: P. falciparum 3D7 growth, 3 d, higher = more signal
# [14] = molecular target: Homeobox protein Hox-A13 (Mus musculus) (UniProt Q62424); experiment: disruptors of Hoxa13 oligonucleotide interaction – biochemical, fluorescence polarization, labeled oligonucleotide, primary screen (AID 1185); details: Hoxa13:DNA binding, 15 min, higher = more signal, called active from +8 up or from −8 down
# [15] = blockers of DNA damage checkpoint Chk1 activation – imaging, HeLa, hydroxyurea, phospho-Chk1 antibody, percent positive cells, primary screen (AID 1186); details: hydroxyurea-induced phospho-Chk1 immunofluorescence imaging, higher = more signal
# [16] = blockers of DNA damage checkpoint Chk1 activation – imaging, HeLa, hydroxyurea, phospho-Chk1 nuclear intensity, primary screen (AID 1187); details: hydroxyurea-induced phospho-Chk1 immunofluorescence imaging, higher = more signal
# Sequence of E3 ubiquitin-protein ligase XIAP (Homo sapiens) (P98170 whole entry, looked up, the tested form may be a part): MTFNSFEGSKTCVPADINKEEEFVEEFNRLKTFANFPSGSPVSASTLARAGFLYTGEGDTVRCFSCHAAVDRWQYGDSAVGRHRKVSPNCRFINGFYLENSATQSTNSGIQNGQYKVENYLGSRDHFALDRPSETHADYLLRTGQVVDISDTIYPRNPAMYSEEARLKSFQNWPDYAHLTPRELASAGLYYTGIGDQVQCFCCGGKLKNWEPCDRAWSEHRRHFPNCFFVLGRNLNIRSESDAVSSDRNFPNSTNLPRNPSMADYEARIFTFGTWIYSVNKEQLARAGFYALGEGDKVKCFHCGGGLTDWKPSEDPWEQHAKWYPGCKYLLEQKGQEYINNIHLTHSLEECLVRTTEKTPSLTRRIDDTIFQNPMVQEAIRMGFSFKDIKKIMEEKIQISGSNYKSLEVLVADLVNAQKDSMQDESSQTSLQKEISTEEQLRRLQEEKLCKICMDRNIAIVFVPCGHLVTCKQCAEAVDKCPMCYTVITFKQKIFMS
# Sequence of Homeobox protein Hox-A13 (Mus musculus) (Q62424 whole entry, looked up): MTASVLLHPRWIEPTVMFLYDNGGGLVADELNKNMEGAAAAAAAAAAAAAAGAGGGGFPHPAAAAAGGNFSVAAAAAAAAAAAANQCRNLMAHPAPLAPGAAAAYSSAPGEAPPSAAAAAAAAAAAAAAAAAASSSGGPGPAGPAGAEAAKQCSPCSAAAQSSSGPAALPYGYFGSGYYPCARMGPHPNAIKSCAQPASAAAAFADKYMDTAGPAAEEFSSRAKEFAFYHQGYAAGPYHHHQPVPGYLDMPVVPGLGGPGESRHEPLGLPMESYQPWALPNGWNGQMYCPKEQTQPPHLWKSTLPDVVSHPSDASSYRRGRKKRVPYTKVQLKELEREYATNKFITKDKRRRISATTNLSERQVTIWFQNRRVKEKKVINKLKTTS
# Sequence of Dihydroorotate dehydrogenase (quinone), mitochondrial (Plasmodium falciparum (isolate 3D7)) (Q08210 whole entry, looked up): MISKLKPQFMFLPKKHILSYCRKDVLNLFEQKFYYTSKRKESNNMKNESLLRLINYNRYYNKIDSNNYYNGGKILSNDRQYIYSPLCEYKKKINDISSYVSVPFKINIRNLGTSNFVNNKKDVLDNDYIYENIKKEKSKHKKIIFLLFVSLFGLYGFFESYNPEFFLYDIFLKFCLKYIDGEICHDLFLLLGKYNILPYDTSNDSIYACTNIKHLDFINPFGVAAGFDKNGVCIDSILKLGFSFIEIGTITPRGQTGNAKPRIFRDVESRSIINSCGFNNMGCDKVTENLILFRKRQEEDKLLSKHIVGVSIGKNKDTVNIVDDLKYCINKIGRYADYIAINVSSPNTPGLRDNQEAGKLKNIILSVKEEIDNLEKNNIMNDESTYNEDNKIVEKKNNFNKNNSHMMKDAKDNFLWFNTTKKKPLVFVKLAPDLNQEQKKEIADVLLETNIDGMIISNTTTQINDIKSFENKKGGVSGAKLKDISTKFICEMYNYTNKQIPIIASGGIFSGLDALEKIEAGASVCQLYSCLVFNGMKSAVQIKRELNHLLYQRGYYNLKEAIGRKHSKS
Structure (SMILES),z-score [1],z-score [2],z-score [3],composite z-score [4],z-score [5],z-score [6],z-score [7],z-score [8],z-score [9],composite z-score [10],composite z-score [11],composite z-score [12],z-score [13],z-score [14],z-score [15],z-score [16]
Cc1cc(C)cc(N2C(=O)CS(=O)(=O)C2c2cccc([N+](=O)[O-])c2)c1 (centres undefined),-0.0507,-0.658 (inactive),-0.208 (inactive),-2.1 (inactive),-0.407 (inactive),-0.438 (inactive),0.899 (inactive),1.04 (inactive),-0.194,-0.22,2.64 (inactive),0.0376,0.494,-0.0181 (inactive),-0.0327 (inactive),0.353 (inactive)
CCCN1C(=O)[C@]2(COC(c3ccc(OCCCO)cc3)=N2)Cc2ccccc21,0.0036,-1.69 (inactive),-0.543 (inactive),-0.238 (inactive),-0.152 (inactive),0.235 (inactive),-0.011 (inactive),-0.0774 (inactive),-0.454,-0.195,1.71 (inactive),0.42,-0.755,-6.01 (inactive),-0.0155 (inactive),0.239 (inactive)
COc1ccc([Si](C)(C)[C@H]2[C@H](CCn3cc([C@H](O)c4ccccc4)nn3)O[C@@]3(C(=O)N(Cc4cccc(N5CCC5=O)c4)c4ccccc43)[C@@H]2C)cc1,0.429,-1.53 (inactive),-0.85 (inactive),-1.21 (inactive),1.59 (inactive),-0.101 (inactive),0.898 (inactive),1.02 (inactive),0.388,0.166,0.275 (inactive),0.444,-1.98,-2.56 (inactive),-1.17 (inactive),-0.364 (inactive)
CCOC(=O)C1=CCC(c2ccc(C#N)cc2)N(S(=O)(=O)c2ccc(C)cc2)C1 (centres undefined),-0.688,0.916 (inactive),-1.35 (inactive),-0.496 (inactive),0.654 (inactive),0.906 (inactive),-0.445 (inactive),0.435 (inactive),-1.94,-0.187,1.79 (inactive),0.766,-1.33,-3.74 (inactive),-0.308 (inactive),-1.22 (inactive)
CC(C)C[C@@H]1NC(=O)[C@@H]2C[C@H](C(=O)NCCCCCC[N+](C)(C)C)[C@H](c3ccc(O)cc3)N2C1=O,-0.219,0.54 (inactive),0.181 (inactive),0.191 (inactive),-0.282 (inactive),1.11 (inactive),0.487 (inactive),0.62 (inactive),0.0176,-0.0056,1.5 (inactive),0.535,0.727,-2.3 (inactive),-0.525 (inactive),-0.124 (inactive)
COC(=O)C(CC#Cc1ccc2c(c1)[C@]1(C(=O)N2)[C@H](C(=O)NC[C@H](O)c2ccccc2)[C@H]2C(=O)O[C@H](c3ccccc3)[C@H](c3ccccc3)N2[C@@H]1c1ccc(OCCO)cc1)C(=O)OC,0.0416,1.77 (inactive),-0.0507 (inactive),-16.8 (active),3.42 (inactive),2.62 (inactive),0.389 (inactive),0.335 (inactive),-0.223,0.201,0.518 (inactive),0.736,-2.15,-2.24 (inactive),-0.0625 (inactive),-0.136 (inactive)
COc1cc(CO)ccc1OC(C)=O,-0.386,-0.277 (inactive),-0.779 (inactive),-1.75 (inactive),-0.248 (inactive),-1.18 (inactive),0.35 (inactive),0.915 (inactive),-0.927,-0.17,-0.152 (inactive),0.383,0.186,0.472 (inactive),-0.111 (inactive),0.0389 (inactive)
[N-]=[N+]=NCc1ccccc1[C@@H]1OC(c2ccc(OCCCO)cc2)=N[C@]1(Cc1ccccc1)C(=O)N1CCCCC1,-0.596,-1.11 (inactive),-1.3 (inactive),0.678 (inactive),-0.621 (inactive),1.48 (inactive),0.775 (inactive),0.345 (inactive),-0.94,-0.257,0.34 (inactive),0.654,-2.23,-3.35 (inactive),-0.837 (inactive),-0.726 (inactive)
CN1C=C(C(=O)OCCS(C)(=O)=O)C(C(=O)OCCS(C)(=O)=O)=CC(CCCO)=CC1C1CC1 (centres undefined),0.427,-2.11 (inactive),-0.16 (inactive),-1.23 (inactive),-0.353 (inactive),-0.558 (inactive),1.38 (inactive),1.29 (inactive),0.0101,-0.366,1.7 (inactive),0.01,-0.766,-5.26 (inactive),-1.31 (inactive),-0.118 (inactive)
